Data reported in the supplement of paper PMC9337992.
± gives the standard deviation of the averaged measurements.

Assays:
Assay in all cases: cell proliferation (confluence) relative to DMSO control; higher = less growth inhibition
Conditions in all cases: 5 uM; 6 d
BT549 = test system: BT549
In short: (§1)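 Confluence of triple-negative breast cancer cell lines was measured by phase-contrast imaging on an IncuCyte ZOOM and normalised to DMSO-only wells. Cells went into 384-well plates at 500 per well and, after adhering, were exposed to epigenetic chemical probes in DMSO at a final 5 μM for 6 d. A ×10 objective was used, and images were analysed with Incucyte 2016 software.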

CAL120 = test system: CAL120
In short: as §1

HCC1143 = test system: HCC1143
In short: as §1

HCC1395 = test system: HCC1395
In short: as §1

HCC153 = test system: HCC153
In short: as §1

HCC1806 = test system: HCC1806
In short: as §1

HCC38 = test system: HCC38
In short: as §1

HCC70 = test system: HCC70
In short: as §1

Hs578-T = test system: Hs578-T
In short: as §1

MB157 = test system: MB157
In short: as §1

SUM149-PT = test system: SUM149-PT
In short: as §1

SUM159-PT = test system: SUM159-PT
In short: as §1

Row | SMILES | cell proliferation (BT549) [%] | cell proliferation (CAL120) [%] | cell proliferation (HCC1143) [%] | cell proliferation (HCC1395) [%] | cell proliferation (HCC153) [%] | cell proliferation (HCC1806) [%] | cell proliferation (HCC38) [%] | cell proliferation (HCC70) [%] | cell proliferation (Hs578-T) [%] | cell proliferation (MB157) [%] | cell proliferation (SUM149-PT) [%] | cell proliferation (SUM159-PT) [%]
1 | COc1cc2c(cc1OCCCN1CCCC1)N=C(N)C21CCC1 | 99.32 ± 0.28 | 83.1 ± 6.3 | 95.6 ± 3.2 | 99.981 ± 0.027 | 80.7 ± 2.8 | 99.41 ± 0.36 | 98.89 ± 0.42 | 96.5 ± 3.6 | 92.3 ± 4.1 | 72.5 ± 12 | 78.6 ± 16 | 99.951 ± 0.031
2 | COc1ccccc1S(=O)(=O)Nc1ccc2c(c1)CN(C)C(=O)N2 | 95.7 ± 1.4 | 50.1 ± 11 | 97.21 ± 0.84 | 98.12 ± 0.25 | 59.7 ± 1.8 | 38.5 ± 27 | 35.2 ± 7.6 | 81.7 ± 7.9 | 47.7 ± 1.6 | 50.9 ± 5.5 | 20.8 ± 3.4 | 97.92 ± 0.3
3 | Cc1nnc2c3ccccc3c(N[C@@H](C)[C@H](c3ccccc3)N(C)C)nn12 [L-moses] | 98.1 ± 1.5 | 99.22 ± 0.67 | 97.14 ± 0.68 | 99.898 ± 0.059 | 60.8 ± 6 | 81.2 ± 6.2 | 99.61 ± 0.29 | 96.2 ± 2.5 | 87 ± 19 | 98.5 ± 1.9 | 75.8 ± 11 | 99.952 ± 0.041
4 | COc1ccccc1C(=O)Nc1cc2c(cc1N1CCCC1)n(C)c(=O)n2C | 97.6 ± 1.7 | 99.2 ± 0.47 | 98.3 ± 1.9 | 99.979 ± 0.014 | 62.3 ± 11 | 77.1 ± 7.8 | 99.66 ± 0.35 | 96.7 ± 3.5 | 98.42 ± 0.77 | 89.6 ± 12 | 63 ± 8.4 | 99.986 ± 0.0076
5 | CC[C@H](C)n1cc(C)c2c(C(=O)NCc3c(C)cc(C)[nH]c3=O)cc(-c3ccc(N4CCNCC4)nc3)cc21 | 98.6 ± 2.6 | 91.6 ± 5.4 | 99.53 ± 0.32 | 99.996 ± 0.0038 | 87.9 ± 3.7 | 99.846 ± 0.034 | 99.825 ± 0.095 | 82 ± 8.6 | 97.8 ± 1.3 | 79.1 ± 14 | 90.3 ± 4.3 | 99.995 ± 0.00082
6 | O=C(c1ccc(C(=O)N2CCC(N3CCCC3)CC2)c(Nc2ccccc2)c1)N1CCC(N2CCCC2)CC1 | 99.63 ± 0.2 | 95.4 ± 2.1 | 99.64 ± 0.16 | 99.874 ± 0.068 | 89.5 ± 3.3 | 99.832 ± 0.085 | 99.81 ± 0.17 | 99.24 ± 0.6 | 98.8 ± 0.39 | 99.13 ± 0.32 | 89.4 ± 9.2 | 99.998 ± 0.0015
7 | CCOC(=O)CCNc1cc(N2CCc3ccccc3CC2)nc(-c2ccccn2)n1 | 28.2 ± 3.8 | 22.3 ± 2.1 | 60.8 ± 4.6 | 40.6 ± 9.5 | 21.3 ± 3.7 | 27.9 ± 4.9 | 23.1 ± 5 | 66 ± 12 | 68.5 ± 11 | 33.6 ± 8.3 | 10.2 ± 3.8 | 94.72 ± 0.36
8 | CCn1cc(-c2cccc(C(F)(F)F)c2)c2sc(C(=N)NC3CCS(=O)(=O)CC3)cc2c1=O | 99.17 ± 0.79 | 98.86 ± 0.38 | 98.69 ± 0.74 | 99.948 ± 0.021 | 44.8 ± 4 | 78.6 ± 12 | 98.94 ± 0.64 | 96.7 ± 3.6 | 99.5 ± 0.38 | 71.8 ± 6.5 | 23.9 ± 2.3 | 99.974 ± 0.019
9 | CC(C)Oc1ccc(-c2c[nH]cc2CN(C)CCO)cc1 | 97.58 ± 0.92 | 97.5 ± 1.6 | 96.98 ± 0.82 | 99.978 ± 0.011 | 61.5 ± 8.3 | 81.7 ± 3.2 | 99.55 ± 0.37 | 97.3 ± 1.8 | 97.16 ± 0.64 | 94.2 ± 3.9 | 74 ± 11 | 99.986 ± 0.014
10 | O=C(/C=C/N1C[C@H]2C[C@@H]1CN2c1ccccn1)c1ccccc1O | 99.79 ± 0.1 | 93.4 ± 2.2 | 99.25 ± 0.15 | 99.895 ± 0.019 | 87.8 ± 2.8 | 99.849 ± 0.052 | 99.917 ± 0.014 | 99.13 ± 0.33 | 98.15 ± 0.9 | 98.9 ± 1 | 29.1 ± 5.7 | 99.994 ± 0.0044
11 | COc1c(C)cc(NC(=O)c2nn(Cc3ccc(F)cc3)c3c2CN(C(=O)c2ccc[nH]2)C[C@]3(C)C(N)=O)cc1C | 95.2 ± 2.6 | 98.5 ± 1.5 | 97.72 ± 0.68 | 99.916 ± 0.05 | 56.1 ± 5.2 | 76.3 ± 3.2 | 99.26 ± 0.96 | 99.43 ± 0.33 | 98.56 ± 0.55 | 93.7 ± 9.7 | 75.6 ± 20 | 99.971 ± 0.051
12 | COc1cc(-c2cn(C)c(=O)c3cnccc23)c(OC)cc1CN(C)C | 99.729 ± 0.064 | 96.7 ± 2 | 96.9 ± 3.3 | 99.978 ± 0.01 | 55.9 ± 8.2 | 65.4 ± 6 | 99.64 ± 0.17 | 96.2 ± 2.6 | 98.52 ± 0.23 | 88.3 ± 10 | 74.4 ± 19 | 99.991 ± 0.0063
13 | CN(C)[C@H]1CN(C2CCc3cccc(F)c32)C[C@@H]1c1ccc(N2CCN(S(C)(=O)=O)CC2)cc1 (some centres not stated) | 99.839 ± 0.071 | 91.9 ± 3.3 | 99.22 ± 0.33 | 99.91 ± 0.14 | 83.7 ± 2.5 | 99.14 ± 0.58 | 99.71 ± 0.21 | 82.3 ± 13 | 97.33 ± 0.62 | 91.6 ± 4.3 | 87.8 ± 10 | 99.996 ± 0.0017
14 | CCN(C(=O)CO)[C@H]1CN(/C(=N\C#N)Nc2cccc(OC(F)F)c2)N=C1c1ccc(Cl)c(Cl)c1 | 99.63 ± 0.31 | 90.8 ± 2.4 | 99.11 ± 0.44 | 99.957 ± 0.033 | 82.4 ± 4.8 | 99.79 ± 0.11 | 99.79 ± 0.12 | 90.8 ± 8.2 | 98.67 ± 0.29 | 78.6 ± 8.9 | 75.9 ± 10 | 99.999 ± 0.002
15 | Cn1cc(CCn2cnc(-c3cnn(C)c3)c2-c2ccc(C#N)cc2)cn1 | 98.99 ± 0.43 | 97.56 ± 0.71 | 98.1 ± 2.2 | 99.977 ± 0.017 | 58.1 ± 13 | 76.7 ± 11 | 99.38 ± 0.67 | 85.1 ± 8.9 | 97.89 ± 0.77 | 62.6 ± 28 | 92.6 ± 3.4 | 99.988 ± 0.012
16 | CCCc1cc(C)[nH]c(=O)c1CNC(=O)c1cc(-c2ccc(N3CCN(C(C)C)CC3)nc2)cc2c1cnn2C(C)C | 21 ± 7.7 | 85.5 ± 11 | 98.86 ± 0.59 | 99.88 ± 0.14 | 91.8 ± 4.8 | 92.4 ± 6.9 | 99.93 ± 0.072 | 80 ± 8.9 | 97 ± 2 | 46.2 ± 22 | 11.5 ± 5.8 | 99.997 ± 0.002
